# Test results from PubChem BioAssay (NCI).
# This is part of a sample that, as a whole, favours compounds with a hit. Of some 83,000 tested, about 20% had one in any assay.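 The endpoint reported here, percent growth, reads 100 for growth as untreated, 0 for no net growth and -100 for all cells dead.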 Values without a mark were called inactive. Calls of active or inactive are those of the source. The calls were made as follows: active = growth percent below 10; inactive = the rest.
# What was measured:
# Assay in all cases: NCI-60 one-dose screen, 48 h (100 = growth as untreated, 0 = no growth, -100 = all killed)
# Conditions in all cases: 10 µM
# HT29 colon = system: HT29 colon
# SNB-75 CNS = system: SNB-75 CNS
# SNB-19 CNS = system: SNB-19 CNS
# U251 CNS = system: U251 CNS
# PC-3 prostate = system: PC-3 prostate
# SK-MEL-5 melanoma = system: SK-MEL-5 melanoma
# UACC-62 melanoma = system: UACC-62 melanoma
# LOX IMVI melanoma = system: LOX IMVI melanoma
# SK-MEL-28 melanoma = system: SK-MEL-28 melanoma
# SK-MEL-2 melanoma = system: SK-MEL-2 melanoma
Compound,growth (HT29 colon) [%],growth (SNB-75 CNS) [%],growth (SNB-19 CNS) [%],growth (U251 CNS),growth (PC-3 prostate) [%],growth (SK-MEL-5 melanoma),growth (UACC-62 melanoma),growth (LOX IMVI melanoma),growth (SK-MEL-28 melanoma) [%],growth (SK-MEL-2 melanoma) [%]
O=C(Nc1ccccc1)Nc1cccc(-n2cc(-c3ccncc3)c(-c3ccc(O)c(Cl)c3)n2)c1,64.7,48.3,77.2,-9.56% (active),31.3,42.8%,43.8%,47.7%,43.6,–
CN(C)N=Nc1nn(C(=O)Nc2ccc(Cc3ccccc3)cc2)c2ccccc12,41,101,64,67.9%,29.5,-37.5% (active),-8.25% (active),1.48% (active),43.2,58.4
Cc1occc1-c1nnc(SCC(=O)c2ccc(NC(=O)CC(C)C)cc2)o1,113,111,95.8,105%,100,94.9%,104%,105%,123,90.8
CSc1nn(-c2ccccc2)c2ncnc(Oc3ccccc3)c12,87.3,70.1,93.9,86%,98,97%,101%,98.4%,111,80.6
